Source: PubChem BioAssay
OTUD3 block = blocks human OTUD3 ubiquitin-rhodamine cleavage; inhibition, % at 25 µM; Q5T2D3; 47,000 tested, 0.7% active; purified OTUD3, Ub-rhodamine fluorescence, 2 h
USP17 block = inhibitors of human USP17 deubiquitinase | purified USP17, Ub-rhodamine cleavage fluorescence, 3 h | 47,000 tested, 6.5% active | inhibition, % at 50 µM
USP28 inh = blocks human USP28 ubiquitin-rhodamine cleavage; Q96RU2; purified USP28, Ub-rhodamine cleavage fluorescence, 30 min; 47,000 tested, 3% active; inhibition, % at 25 µM
Target sequence (Q96RU2 whole entry, looked up): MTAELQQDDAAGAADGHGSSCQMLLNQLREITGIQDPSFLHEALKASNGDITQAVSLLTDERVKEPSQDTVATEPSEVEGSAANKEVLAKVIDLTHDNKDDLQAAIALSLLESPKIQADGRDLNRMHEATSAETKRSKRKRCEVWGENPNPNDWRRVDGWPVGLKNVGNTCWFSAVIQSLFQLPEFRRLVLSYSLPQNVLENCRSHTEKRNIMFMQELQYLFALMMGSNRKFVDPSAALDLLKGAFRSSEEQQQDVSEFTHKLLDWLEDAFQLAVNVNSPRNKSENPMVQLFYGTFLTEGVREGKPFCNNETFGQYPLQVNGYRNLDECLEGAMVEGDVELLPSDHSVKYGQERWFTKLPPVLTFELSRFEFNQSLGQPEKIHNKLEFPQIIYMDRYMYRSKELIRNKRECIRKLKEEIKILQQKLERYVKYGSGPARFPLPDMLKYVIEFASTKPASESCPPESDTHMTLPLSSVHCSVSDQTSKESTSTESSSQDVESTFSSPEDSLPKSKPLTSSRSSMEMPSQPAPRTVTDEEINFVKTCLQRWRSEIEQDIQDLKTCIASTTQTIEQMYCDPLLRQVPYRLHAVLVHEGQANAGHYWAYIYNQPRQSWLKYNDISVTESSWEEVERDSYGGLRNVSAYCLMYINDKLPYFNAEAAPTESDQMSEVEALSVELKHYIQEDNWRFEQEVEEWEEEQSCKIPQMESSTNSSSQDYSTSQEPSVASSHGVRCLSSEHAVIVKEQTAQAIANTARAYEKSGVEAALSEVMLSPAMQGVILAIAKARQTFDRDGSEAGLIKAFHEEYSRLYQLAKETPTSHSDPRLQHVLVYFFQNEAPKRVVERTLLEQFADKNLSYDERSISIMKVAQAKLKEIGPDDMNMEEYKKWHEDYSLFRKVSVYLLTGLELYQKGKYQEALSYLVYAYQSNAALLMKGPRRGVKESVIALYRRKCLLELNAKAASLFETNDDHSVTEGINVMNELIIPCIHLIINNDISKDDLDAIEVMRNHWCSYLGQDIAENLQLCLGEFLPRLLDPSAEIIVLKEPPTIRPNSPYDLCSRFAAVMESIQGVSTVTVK
USP30 block = human USP30 deubiquitinase inhibition. Q70CQ3. purified USP30, Ub-rhodamine cleavage fluorescence. inhibition, % at 25 µM. 47,000 tested, 5.3% active. AID 1645860
Large screens that a line does not name were inactive. Rows were chosen to be rich in hits. Some 12% of all compounds tested hit in one or more screens of this group. No stated cut-off is given here; in the data, active means inhibition above about 30%; inactive means the rest.

CCn1c(SCCOc2ccccc2)nnc1-c1ccc2c(c1)OCCO2	USP28 inh 30.8
CC1CCCCC1NCC(=O)NC(c1ccccc1)c1ccccc1 (stereo not drawn)	USP30 block 32
O=C(CSc1nc2[nH]ncc2c(=O)[nH]1)N1CCc2ccccc21	none
Cn1c(SCCOc2ccc(Cl)cc2)nnc1-c1ccc2c(c1)OCCO2	USP30 block 54
COc1ccc(C(=O)Nc2cccc(N3CCCCC3=O)c2)cc1	none
O=C(CCSc1ccc(Cl)cc1)c1cccs1	USP17 block 84.5
Cc1cccc(CCNC(=O)c2ccc(CNS(=O)(=O)c3ccc(F)cc3)cc2)c1	USP30 block 34
Cc1ccc(OC(C)C(=O)N2CCC(c3[nH]nc4nccnc34)CC2)cc1 (stereo not drawn)	none
COc1ccc(NC(=O)Cn2c(=O)n(CCC(=O)NCc3ccccc3)c(=O)c3sccc32)cc1Cl	USP17 block 47
CCOC(=O)C1CCN(c2c(S(=O)(=O)c3ccc(C)c(C)c3)cnc3ccc(CC)cc23)CC1	none
CC(=O)Nc1cccc(NC(=O)c2nc3ccccc3n(C)c2=O)c1	none
Cc1nc(-c2ccc(NC(=O)N3CCC(Cc4ccccc4)CC3)cc2)no1	USP28 inh 39.5
CCn1ccc(C(=O)N2CCC3(CC2)Nc2cccnc2NC3=NCc2ccccc2)n1	none
NC1=NN(c2ccccc2)C(=O)C1Sc1nnnn1-c1ccccc1 (stereo not drawn)	none
Cc1ccccc1C(=O)NCc1noc(C2CCCCC2)n1	none
Fc1ccc(C2(c3nc(C4CCCCC4)no3)CCOCC2)cc1	none
O=C(CN1C(=O)COc2cc(Cl)ccc21)NC1CC1	none
Cc1noc(-c2ccc3nnc(CC(=O)NCc4ccccc4)n3c2)n1	none
Cc1ccc(NC(=O)Nc2ccc(C)n(CC(=O)Nc3cccc(C)c3)c2=O)cc1	none
Cc1ccc(S(=O)(=O)N(Cc2ccco2)Cc2cc3ccccc3[nH]c2=O)cc1	none
CC(Oc1ccc(F)cc1)C(=O)Nc1ccc2nsnc2c1 (stereo not drawn)	USP17 block 34.1
Cc1cc(C)c2c(-n3cccc3)c(C(=O)NCCc3ccc(S(N)(=O)=O)cc3)sc2n1	USP28 inh 80
Cc1cc(C)c(C(=O)Nc2ccccc2)c(SCC(=O)c2cc3ccccc3oc2=O)n1	none
CCc1ccc(NC(=O)CSc2nnc(CNC(=O)c3ccco3)o2)cc1	none
c1ccc(CSc2ccc3nnc(-c4ccccn4)n3n2)cc1	USP28 inh 33.5, USP30 block 35.7
Cn1c(=O)/c(=C/c2ccccc2)[nH]c(=O)/c1=C/c1ccccc1	USP17 block 56
Cc1nnc(-c2coc(S(=O)(=O)N3CCN(c4ccccc4F)CC3)c2)o1	USP30 block 39.5
COc1ccccc1-c1nc(Cn2nnc(C(=O)Nc3cc(C)cc(C)c3)c2N)c(C)o1	USP17 block 66, USP30 block 35
Cc1ccc(CNCC2COCc3c(C)nnn3C2)cc1C (stereo not drawn)	none
Cc1ccc(N(C(=O)CCCC(=O)Nc2ccccn2)C(C(=O)NC2CCCC2)c2ccc(F)cc2)cc1C (stereo not drawn)	USP17 block 37, USP30 block 38
COc1ccc2occ(-c3ccc4c(c3)OCCO4)c(=O)c2c1	USP30 block 33
CS(=O)(=O)N1CCO[C@@H]2CCN(Cc3ccncc3)CC[C@H]21	none
Cc1ccc2ncc(NC(=O)c3ccccc3C)c(=O)n2c1	none
COc1cc(/C=C/C23NC(=O)CN2c2ccc(C)cc2C3(C)C)ccc1OCc1cccc(Cl)c1 (stereo not drawn)	none
O=C(c1ccc2c(c1)N(Cc1ccccc1F)C(=O)c1ccccc1S2(=O)=O)N1CCN(C(=O)c2ccco2)CC1	USP17 block 38
O=C(COc1ccc2c(-c3ccccc3)cc(=O)oc2c1)Nc1cccnc1	USP30 block 68.1
CC1(C)CC[C@]2(C(=O)O)CC[C@]3(C)C(=CCC4[C@@]5(C)CC[C@H](O)[C@@](C)(CO)C5CC[C@]43C)[C@@H]2C1 (stereo partly drawn)	OTUD3 block 80.7, USP17 block 94.9, USP28 inh 81.8, USP30 block 83.9
O=C(CSc1nc2ccccc2[nH]1)Nc1cccc2c1OCCO2	USP28 inh 41
Cn1c(N)c(C(=O)CSc2nnc(Cn3cnc4ccccc43)n2-c2ccccc2Cl)c(=O)n(C)c1=O	USP30 block 39
CC(C)c1noc(CN2CCC(C3CCCCCN3C(=O)C3CCOCC3)CC2)n1 (stereo not drawn)	none
COc1ccc(N(C(=O)CCCC(=O)Nc2ccccn2)C(C(=O)NC2CCCCC2)c2ccc(Cl)cc2)cc1 (stereo not drawn)	USP17 block 33, USP30 block 37
O=C(NCc1cccnc1)[C@H]1CC[C@@H]2[C@@H](CCN2c2ncccn2)O1	none
CC(C)C1Nc2ccc(C(=O)NCc3ccccc3)cc2NC1=O (stereo not drawn)	USP17 block 36.3
CCCCNC(=O)c1cc(-c2ccc(Cl)cc2)nc2ccccc12	none
CCn1nccc1C1CCCN1C(=O)Nc1ccc(OC)cc1OC (stereo not drawn)	none
Cn1nccc1C(=O)N1CCCCC1c1ncc(Cc2ccc(Cl)cc2)o1 (stereo not drawn)	OTUD3 block 35
COc1cccc(CNC(=O)c2[nH]nc3c2CCc2ccccc2-3)c1	none
CC(=O)Nc1ccc(S(=O)(=O)NCc2ccc(C(=O)NCCc3ccc(Cl)cc3)cc2)cc1	USP28 inh 92, USP30 block 96
Cc1nnc(Nc2ccc(C(=O)OC(C)C)cc2)[nH]c1=O	none
COc1ccc(NCc2nc3ccccc3n2Cc2ccccc2)cc1	USP17 block 64.4
O=C(Nc1cccc(C(F)(F)F)c1)c1ccc(-c2nc(-c3ccc(Cl)cc3Cl)cs2)cc1	USP17 block 32.1
CC(C)CCn1c(=O)c2ccccc2n2c(CCC(=O)NCCN3CCCC3)nnc12	none
O=C1CC(c2ccco2)Cc2[nH]c(=O)c(-c3nc(-c4ccc(Cl)cc4)cs3)cc21 (stereo not drawn)	OTUD3 block 37.9
O=C(COc1cccc(Cl)c1)N1CCSc2ccccc21	USP28 inh 39.2, USP30 block 35.9
COCCN1C(=O)c2ccccc2C(C(=O)Nc2cc(C)ccn2)C1c1cccs1 (stereo not drawn)	USP30 block 33.2
COc1ccc(S(=O)(=O)N2CCC(c3nc(-c4ccncc4)no3)CC2)cc1	none
O=C(Cn1cc(S(=O)(=O)N2CCCC2)ccc1=O)Nc1ccccc1	none
Cc1ccc(CN2CN(C3CCN(C(=O)CC(C)(C)C)CC3)CC2=O)cc1	none
O=C(NCCSc1ccc(Cl)cc1)c1cccc(F)c1	none
Cc1ccc2c(C)nc(Nc3ncc4c(n3)CC(c3ccco3)CC4=O)nc2c1 (stereo not drawn)	USP17 block 59, USP30 block 38
CCc1ccc(CN2C(=O)COc3c(OC)cccc3C2C(=O)NC2CCCC2)cc1 (stereo not drawn)	none
Nc1nc(N2CCN(c3ccc(Cl)cc3)CC2)c2[nH]cnc2n1	USP17 block 41.6
